Sampled rows, rich in hits. Any-hit rate of the full collection: about 19%.
TDP1 cell noCPT: qHTS for Inhibitors of human tyrosyl-DNA phosphodiesterase 1 (TDP1): qHTS in cells in absence of CPT. DT40 Tdp1-/- hTDP1 cells, no CPT, ATP luminescence, 48 h. Potency, µM (doses to about 46.2 µM), for the others: top-dose activity change, negative = growth inhibition, actives largely listed as inhibitors. 420,000 compounds, 15% hits; also: nearly all actives have a fitted effect of over 55% in size
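Chicken DT40 Tdp1-/- cells stably complemented with human TDP1 were seeded at 400 cells/well with DMSO in place of 20 nM camptothecin. After compound pinning, cells grew at least 48 hr at 37 °C; viability read by CellTiter-Glo luminescence.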
TDP1 cell CPT: qHTS for Inhibitors of human tyrosyl-DNA phosphodiesterase 1 (TDP1): qHTS in cells in presence of CPT; chicken DT40 Tdp1-/-;hTDP1 cells + 20 nM CPT, ATP luminescence, 48 h; 420,000 compounds, 12% hits; Potency, µM (highest dose often 46.2 µM), for the others: at the highest dose activity change, negative = growth inhibition, most hits filed as inhibitors; AID 686979, 2013; also: nearly all actives have a fitted effect of over 55% in size
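Chicken DT40 Tdp1-/- cells stably complemented with human TDP1 were seeded at 400 cells/well in medium containing 20 nM camptothecin, exposed to pin-transferred compounds, and grown at 37 °C for at least 48 hr. Viability was read as ATP luminescence.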
Gal4-VP16 FLuc: VP16 counterscreen qHTS for inhibitors of ROR gamma transcriptional activity; Drosophila S2 Gal4-VP16 UAS-luciferase, luminescence, 20 h; 310,000 compounds, 3.5% hits; AID 2546, 2010; Potency, µM (top dose mostly 53.6 µM), inactives show at the top dose activity, negative = inhibition, hits mostly inhibitors;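 also: Gal4-VP16 expression switched on by copper sulfate through the metallothionein promoter; nearly all actives have a fitted effect of over 50% in size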
RORgamma inh: qHTS for inhibitors of ROR gamma transcriptional activity; Nuclear receptor ROR-gamma (Mus musculus), P51450; Drosophila S2 Gal4-RORgamma UAS-luciferase reporter, 20 h; Potency, µM (series often up to 53.6 µM), for inactives: top-dose activity change, negative = inhibition, most hits filed as inhibitors; 310,000 compounds, 5.4% hits; AID 2551, 2010; also: nearly all actives have a fitted effect of over 60% in size
Target sequence (P51450 whole entry, looked up, the tested form may be a part): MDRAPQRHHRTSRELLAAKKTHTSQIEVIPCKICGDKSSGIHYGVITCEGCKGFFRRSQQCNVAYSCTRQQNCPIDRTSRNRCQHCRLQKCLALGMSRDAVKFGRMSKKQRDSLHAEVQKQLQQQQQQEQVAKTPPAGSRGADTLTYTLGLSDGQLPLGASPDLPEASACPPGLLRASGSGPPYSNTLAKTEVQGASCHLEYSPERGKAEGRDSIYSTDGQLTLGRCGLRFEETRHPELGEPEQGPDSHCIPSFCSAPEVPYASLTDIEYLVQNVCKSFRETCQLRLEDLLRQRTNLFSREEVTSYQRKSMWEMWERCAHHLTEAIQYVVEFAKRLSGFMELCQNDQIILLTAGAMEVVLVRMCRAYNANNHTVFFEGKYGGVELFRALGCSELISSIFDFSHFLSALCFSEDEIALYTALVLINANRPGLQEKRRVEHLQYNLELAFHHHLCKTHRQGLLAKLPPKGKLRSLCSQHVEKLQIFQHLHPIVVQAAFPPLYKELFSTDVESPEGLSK
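Luciferase reporter read in Schneider cells carrying Gal4-RORγ (mouse) and UAS-Photinus luciferase; cells given compound 1 h before 700 uM copper sulfate induction, then incubated 20 h at ambient temperature.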
TDP1 block: qHTS Assay for Inhibitors of Tyrosyl-DNA Phosphodiesterase (TDP1); AID 485290, 2010; 350,000 compounds, 0.28% hits; Tyrosyl-DNA phosphodiesterase 1 (Homo sapiens), Q9NUW8; Potency, µM (titrated, usually from 130 µM), for the others: at the highest dose activity change, negative = inhibition, usual class: inhibitors; recombinant TDP1, AlphaScreen DNA substrate cleavage; also: nearly all actives have a fitted effect of over 40% in size
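Compounds were preincubated with Tdp1 (1 nM final) for 15 min at room temperature before substrate (15 nM final) started a 5 min reaction; beads (10 ug/ml final) were then added for 10 min before AlphaScreen detection.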
The depositor's hits bear a star; u = inconclusive; x = not tested or not shown; [ ] = another dose, or the depositor's remark. Calls follow the shape of the dose curve; as a rule, active = well fitted curve in the direction sought with a large enough effect; inconclusive = small, poorly fitted or top-dose-only effect, or another doubt; inactive = no such curve, though single readings can be large; an effect the other way counts as inactive or inconclusive. % is scaled to controls: 0 for no effect and ±100 for the full control effect; potency is read from the fitted curve at half-maximal effect.

SMILES | TDP1 cell noCPT | TDP1 cell CPT | Gal4-VP16 FLuc | RORgamma inh | TDP1 block
COCCN(C(=O)CCC(=O)Nc1nccs1)C(C(=O)NCCC(C)C)c1ccc(OC)cc1 (configuration not stated) | -26.1% | -2.0% | 2.4% | -4.4% | -15.4%
Cc1cccc(NC(=O)Cn2c(=O)n(Cc3ccc4c(c3)OCO4)c(=O)c3oc4ccccc4c32)c1C | 7.31µM* | 7.31µM* | x | x | -5.1%
CCCNC(=O)NC(=O)COC(=O)c1cccc(NS(=O)(=O)c2ccc(F)c(F)c2)c1 | -27.9% | u | -25.0% | u | 3.5%
Clc1cccc(N/N=C/c2ccc(N3CCOCC3)s2)c1 | 9.2% | -5.1% | u | u | 6.9%
O=C(Nc1nnc(S(=O)(=O)N2CCCC2)s1)c1ccccc1F | u | -6.2% | -5.0% | 40.3% | -1.3%
CNCC(O)COc1ccccc1 (configuration not stated) | -3.3% | -6.7% | -0.9% | 17.4% | 4.7%
c1ccc(N2CCN(Cc3ccnc4ccccc34)CC2)cc1 | 20.6µM* | 25.9µM* | x | 20.3%[0.365 µM] | 5.6%
COc1cccc(C(C(=O)NC2CCCC2)N2CCN(c3cc(C)nc4ccccc34)CC2)c1OC (configuration not stated) | 20.6µM* | 23.1µM* | x | x | x
O=C(Nc1cccc(Cl)c1)N1CCCC1 | 25.9µM* | 16.4µM* | -2.3% | 19.2% | 0.0%
O=c1c2ccccc2nc(SCc2cccc(F)c2)n1-c1cccc(S(=O)(=O)N2CCCC2)c1 | 18.4µM* | 11.6µM* | -8.1% | 28.8% | 5.6%
COC(=O)c1ccccc1NC(=O)c1ccc(NC(=O)C2CCCO2)cc1 (configuration not stated) | u | -26.0% | -6.4% | 7.6% | 0.6%
Cc1nn(-c2ncc(C(F)(F)F)cc2Cl)c(=O)n1-c1ccccc1F | -11.6% | 8.1% | -3.3% | -1.7% | 7.5%
Cc1ccc(-n2c(SCC(N)=O)nc3c(c2=O)C2(CCCC2)Cc2ccccc2-3)cc1 | u | -25.4% | u | 26.5% | 2.7%
CCc1cccc(NC(=O)C2CCCN2S(=O)(=O)c2ccc3c(c2)n(C)c(=O)c(=O)n3C)c1 (configuration not stated) | -0.9% | 4.2% | 3.9% | -5.4% | -1.3%
CN1OC[C@@H]2CN(S(=O)(=O)c3cccc4ccccc34)[C@H](c3ccc(-c4ccccc4)cc3)C[C@@H]21 | 23.1µM* | u | x | x | x
CCOc1ccc(C2c3[nH]c4ccccc4c3CCN2C(=O)CCC2CCCC2)cc1 (configuration not stated) | 18.4µM* | 20.6µM* | x | x | 5.4%
Cn1c(-c2nc(-c3ccccc3)cs2)nc2ccccc21 | u | 12.5% | -6.6% | u | -3.6%
C/C(CC(=O)Nc1ccc(N(C)C)cc1)=N\NC(=O)c1ccc(C(C)(C)C)cc1 | -27.0% | -22.0% | 3.98µM* | u | x
CCN(c1ccccc1)S(=O)(=O)c1ccc2[nH]cc(C(=O)NCCOC)c(=O)c2c1 | u | u | 3.5% | -4.8% | -2.3%
c1ccc2c(c1)OCCc1c-2[nH]c2ccccc12 | 4.3% | u | -2.5% | -19.8% | x
COc1ccc(NC(=O)COC(=O)c2c3c(nc4ccccc24)CCCC3)cc1Cl | 7.31µM* | 20.6µM* | -13.5% | 20.6% | 2.3%
COc1cccc(CNC(=O)C2CCN(c3nnc(-n4c(C)ccc4C)s3)CC2)c1 | 14.6µM* | u | x | x | 5.1%
O=C(NCc1cccc(Cl)c1)c1cccc2c(-c3cccnc3)coc12 | u | 16.4µM* | x | x | x
Cc1cc(C)c2cc(CN(CCO)C(=O)NC3CCCCC3)c(=O)[nH]c2c1 | 7.0% | 6.0% | -9.8% | 6.3% | -3.1%
Cn1c(N)c(C(=O)COC(=O)c2ccnc3ccccc23)c(=O)n(C)c1=O | -7.8% | -3.2% | -6.2% | -16.4% | 6.3%
COc1ccccc1CNC(=O)c1c(-c2ccccc2)nn(-c2ccccc2)c1C | 14.6µM* | u | 3.9% | -0.7% | 0.5%

Assay outcomes (PubChem)
